Experimental data as given in the supplement of paper PMC4166925.
± gives the standard deviation of the averaged measurements. The full ranking holds about 33,000 sequences; the median of “E-score (dimensionless, -0.5 to 0.5)” is about -0.049, and the highest 2% start at about 0.37. Only a selection was taken, and the highest values are over-represented in it overall.

system: T1, PmTbr T-box DNA-binding domain (GST fusion); test: PBM E-score of 8-mer (E-score (dimensionless, -0.5 to 0.5)); Tbr is Tbrain of the sea star Patiria miniata (Pm) or the sea urchin Strongylocentrotus purpuratus (Sp); higher = stronger binding preference; conditions: the construct has about 5 more residues each side
T1 sequence: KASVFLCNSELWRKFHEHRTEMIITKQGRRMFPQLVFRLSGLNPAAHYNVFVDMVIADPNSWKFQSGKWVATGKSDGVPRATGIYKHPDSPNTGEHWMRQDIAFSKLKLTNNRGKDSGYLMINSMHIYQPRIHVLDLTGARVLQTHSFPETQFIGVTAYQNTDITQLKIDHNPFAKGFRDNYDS
Procedure: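 Universal protein-binding microarray (Agilent AMADID 016060, 60-bp probes with a 35-bp variable region) incubated with 200 nM GST-fused Patiria miniata Tbr T-box DNA-binding domain (residues 272-466) in PBS pH 7.5. Scored for every ungapped 8-mer (given with its reverse complement) by the Universal PBM Analysis Suite as E-score (modified Wilcoxon-Mann-Whitney enrichment, range -0.5 to 0.5; >0.45 counts as bound) and Z-score of median probe intensity. Two replicate arrays (datasets 1 and 2).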

| Sequence | PBM E-score of 8-mer |
| --- | --- |
| ACCAACTA | -0.0247 ± 0.12 |
| GGGTGCAA | 0.31 ± 0.0046 |
| AGCGTGTC | 0.174 ± 0.034 |
| CTTCACCC | 0.0387 ± 0.019 |
| CGGGTGCC | 0.247 ± 0.024 |
| ACGGTGTA | 0.16 ± 0.0067 |
| ATCAGTGG | -0.0659 ± 0.059 |
| CCTTGCGA | 0.243 ± 0.012 |
| ACCTGTGA | 0.4002 ± 0.002 |
| TCTGTGAA | 0.253 ± 0.0052 |
| AGTGTGAC | 0.467 ± 0.0075 |
| AGTGTCGG | 0.38 ± 0.0074 |
| GGTCGAGA | -0.252 ± 0.058 |
| TATGACAA | 0.0436 ± 0.061 |
| ACGGTGCG | 0.309 ± 0.042 |
| AAAGACGT | -0.108 ± 0.008 |
| CCAACAAC | 0.0262 ± 0.0053 |
| CTTCACGC | 0.356 ± 0.04 |
| CGTCAACA | 0.311 ± 0.036 |
| AATAGGTG | 0.428 ± 0.013 |
| GATAGCCA | -0.257 ± 0.028 |
| ATTCGCGG | 0.244 ± 0.039 |

| Sequence | PBM E-score of 8-mer |
| --- | --- |
| ATACCCTG | -0.154 ± 0.04 |
| ATTGACAC | 0.412 ± 0.0065 |
| AAATAGGA | -0.294 ± 0.053 |
| CAGTCCTC | -0.118 ± 0.032 |
| ACTGCTGG | -0.191 ± 0.0095 |
| ACGATGTG | 0.25 ± 0.067 |
| GGCGTGAA | 0.4668 ± 0.002 |
| CCAGTTCA | -0.052 ± 0.044 |
| GGCATGAA | -0.0787 ± 0.006 |
| AACGTGTG | 0.3941 ± 0.0015 |
| CCCAAACG | -0.119 ± 0.045 |
| CGGCAAAA | -0.0622 ± 0.057 |
| ATGCTATA | -0.182 ± 0.01 |
| AATAGGTA | -0.0644 ± 0.018 |
| AAGGTTTG | -0.16 ± 0.015 |
| CCCAAAAC | 0.0141 ± 0.0023 |
| TATGCGAA | 0.157 ± 0.0088 |
| AGTGTCAG | 0.384 ± 0.017 |
| CCCGAATC | 0.00343 ± 0.029 |
| GACAGGAA | 0.08894 ± 0.00038 |
| CCTGAGAG | 0.208 ± 0.03 |
| ACACACCA | 0.285 ± 0.011 |

| Sequence | PBM E-score of 8-mer |
| --- | --- |
| AAGGTGTG | 0.4811 ± 0.0016 |
| CTCCATTC | -0.243 ± 0.042 |
| GGTCACAA | 0.212 ± 0.048 |
| CGACACCC | 0.439 ± 0.022 |
| CATTCACA | 0.385 ± 0.0049 |
| ACGGTGAG | 0.12 ± 0.014 |
| AGGTTTGG | -0.19 ± 0.043 |
| AGGGTGCG | 0.356 ± 0.052 |
| TGTCAACA | 0.378 ± 0.0046 |
| CTAACACC | 0.4751 ± 0.004 |
| CGCTTTCA | 0.0848 ± 0.014 |
| CTTCTATA | -0.287 ± 0.067 |
| CCGCCCCA | -0.155 ± 0.064 |
| CACACATA | 0.365 ± 0.021 |
| GGCACCCC | 0.244 ± 0.03 |
| ATGTGAGC | 0.0849 ± 0.0062 |
| CAGAAGCG | 0.103 ± 0.04 |
| GACACCCC | 0.409 ± 0.031 |
| GCAGAAAA | -0.0494 ± 0.066 |
| TACCTCGA | -0.0364 ± 0.012 |
| AATGACAT | -0.101 ± 0.054 |
| ATGTGTGA | 0.4845 ± 0.00059 |

| Sequence | PBM E-score of 8-mer |
| --- | --- |
| CAATAGCG | 0.118 ± 0.13 |
| GGTCAACA | 0.123 ± 0.0043 |
| CTCGTCAA | 0.141 ± 0.04 |
| GCTATCTA | -0.0532 ± 0.092 |
| CACCCAAG | 0.263 ± 0.023 |
| AACCTCAC | 0.219 ± 0.015 |
| GCGCTCCC | -0.133 ± 0.028 |
| AGGGCAAG | -0.2 ± 0.018 |
| AAAATCGT | 0.158 ± 0.078 |
| ACGTGACA | 0.385 ± 0.023 |
| GTGATAAA | 0.339 ± 0.07 |
| GCAACACA | 0.311 ± 0.0054 |
| GTTCGCGA | 0.338 ± 0.019 |
| ATAGGCAC | -0.0213 ± 0.017 |
| CAGTGGAG | -0.068 ± 0.012 |
| GGTTGTCA | 0.342 ± 0.0085 |
| GCACCTCA | 0.35 ± 0.037 |
| CAGACAGC | 0.0475 ± 0.042 |
| AGTTAACA | 0.334 ± 0.013 |
| AGCACCGG | 0.0404 ± 0.045 |
| AGGGATAA | -0.203 ± 0.032 |
